Test results: PubChem BioAssay (NCI)
This is part of a sample that, as a whole, favours compounds with a hit. Of some 83,000 tested, about 20% had one in any assay.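 Values shown are percent growth following 48 h exposure of cells in 96-well plates to a single concentration of compound; below 10 was considered active.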 Values without a mark were called inactive. Active and inactive are the calls of the source.

system: IGROV1 ovarian; assay: NCI-60 one-dose screen, 48 h (100 = growth as untreated, 0 = no growth, -100 = all killed); settings: 10 µM unless noted
Description: Growth inhibition of the IGROV1 human tumor cell line is measured as a screen for anti-cancer activity. Cells are grown in 96 well plates and exposed to the test compound for 48 hours. Compounds are tested at a single concentration, which is 10^-5 M for most compounds. The reported endpoint is percent growth (GI% or GIPRCNT), where numbers from 0 - 100% represent growth inhibition, and numbers from -100% - 0 represent cell death. For example, a value of 40 represents 60% growth inhibition. A value of 0 means no net growth occurred over the course of the experiment. A value of -40 indicates 40% of cells at the beginning of the experiment died by the end of the experiment. A value of -100 means all cells are dead at the end of the experiment.
NCI-60 Human Tumor Cell Lines Screen was performed using the standard one-dose NCI protocol, which is described in more detail at https://dtp.cancer.gov/discovery_development/nci-60/default.htm.
Compounds with GIPRCNT values below 10 were considered active. Activity score was based on GIPRCNT using the following formula: […]
Score is 0 for GIPRCNT values of 100 or above, 50 for GIPRCNT values of 0, and 100 for GIPRCNT values of -100.

| Compound | growth |
| --- | --- |
| OC1CSSC1Cn1cnc2c(Nc3ccc(OCc4cccc(F)c4)c(Cl)c3)ncnc21 (stereo not given) | 41.4% |
| O=C(Cn1nc(-c2cccc3ccccc23)ccc1=O)NCc1cccc(Cl)c1 | 47.2% [50 µM] |
| COc1cc(Cc2cc(OC)c(O)c(OC)c2)cc(OC)c1O | 91.6% |
| COC(=O)/C=C1/SC(=NCc2ccccc2)N(CCc2c[nH]c3ccccc23)C1=O | 92.1% |
| COc1ccc(-c2cn(Cc3cc4ccccc4s3)nn2)cc1OCCN1CCCCC1 | 80.8% |
| O=c1cc(C(F)(F)F)c2cc(-c3cc4ccccc4c(=O)o3)c(O)cc2o1 | 92.6% |
| CC1SC(c2ccccc2O)N(NC(=O)CCC(=O)c2nc3ncccc3[nH]2)C1=O (stereo not given) | 70.1% |
| COc1ccc(C(=O)/C=C/c2ccccc2)cc1S(N)(=O)=O | 54.3% |
| CCSc1ccnc(N)n1 | 96.7% |
| CCN(CC)CCCC(Cc1ccccc1)Nc1c2ccc(Cl)cc2nc2ccc(OC)cc12 (stereo not given) | 32.7% |
| COC(=O)c1ccc2cc(OC)c(OC)cc2c1 | 118% |
| CC(=O)N1N=C(c2ccc(Nc3nc(Nc4ccc(F)cc4)nc(Nc4ccc(F)cc4)n3)cc2)CC1c1ccc(N(C)C)cc1 (stereo not given) | 48% |
| CC(=O)Nc1sc2c(c1-c1nc3ccccc3s1)CNC2 | 13.5% |
| COc1cc(-c2ccc[nH]2)[nH]c1/C=C1\N=C(C)C(CC(=O)OCC(C)(C)C)=C1C | -43.4% (active) |
| N#Cc1c(-c2ccccc2)nc2c(c(-c3ccccc3)nn2-c2ccccc2)c1-c1ccc(N2CCCCC2)cc1 | 104% |
| C#CCOc1ccc2nc(CCl)c(Cl)c(Nc3cccc(C(F)(F)F)c3)c2c1 | 85.1% |
| Cn1cc(-c2csc(-c3cn(C)c4ccccc34)n2)c2cnccc21 | 68.5% |
| COc1ccc(CN2C(=O)OC(C)(COC(C)=O)C2=O)cc1 (stereo not given) | 107% |
| O=C(Nc1nc(Cl)nc(Nc2ccc(N3CCOCC3=O)cc2)n1)c1ccc(Cl)s1 | 72.6% |
| C/C(=N\Nc1ccccc1)c1ccc(NC2=CC(=O)c3ccccc3C2=O)cc1 | 50.8% |

| Compound | growth |
| --- | --- |
| COc1ccc2c(c1)oc1c(C)c3c(c(C)c12)C(=O)N(CCOS(C)(=O)=O)C3=O | 88.4% |
| CCOC(=O)/C(=C(/C)NCC(C)C)c1cc(O)c(O)c2c(C)cc(=O)[nH]c12 | 61% |
| COc1ccc2c(c1)CC[C@@H]1[C@@H]2CC[C@]2(C)C3C(=CC(COC(C)=O)C4C(=O)N(c5ccc(Cl)cc5)C(=O)C43)C[C@@H]12 (stereo not given in full) | 119% |
| NS(=O)(=O)c1ccc(C(=O)NN2C(=O)c3ccccc3C2=O)cc1 | 113% |
| O=[N+]([O-])c1ccccc1Sc1ccccc1[N+](=O)[O-] | 105% |
| O=C(O)c1cn(C2CC2)c2cc(N3CCN(C(=O)N/N=C/c4cccc5ccccc45)CC3)c(F)cc2c1=O | 94.5% |
| COc1ccc(Oc2ccc(/C=C/C(=O)c3cc4ccccc4oc3=O)cc2)cc1 | 70.1% |
| CCC(C)(C)c1ccc(Nc2ccc(Nc3ccc(C(C)(C)CC)cc3)cc2)cc1 | 95.3% |
| C=C1C(=O)O[C@H]2[C@H]1CC/C(COC(=O)NCc1ccc(Cn3c(=O)sn(-c4ccccc4)c3=O)cc1)=C\CC[C@@]1(C)O[C@@H]21 | -40.1% (active) |
| CCOC(=O)c1nnn(Cc2cc(=O)oc3ccc(O)cc23)c1C | 106% |
| O=C(/C=C/C12c3ccccc3C(c3ccccc31)C1C(=O)NC(=O)C12)c1ccc(Cl)cc1Cl (stereo not given) | 23.4% |
| COc1ccc2cc(-c3nc4ccc(C)cn4c3NCc3ccco3)c(=O)[nH]c2c1 | 63.4% |
| CC1=C2[C@@H](CC1)[C@]1(C)O[C@@](C3CCNCC3)(C[C@H]1OC(=O)CO)[C@H]2OC(=O)/C=C/c1ccccc1 | 80.3% |
| O=C(/C=C/c1ccccc1Cl)c1cccc(OCCCCOc2cccc(C(=O)/C=C/c3ccccc3Cl)c2)c1 | 92.8% |
| COc1ccc(CNc2ccc3nc(NC(=O)CN4CCCCCC4)sc3c2)cc1 | 107% |
| COc1cc2c(c(OC)c1OC)C(=O)CC(c1cccc(C(=O)Nc3ccccc3Br)c1)O2 (stereo not given) | 91.6% |
| O=S(=O)(N=C1C(Cl)=C(Cl)C(=NS(=O)(=O)c2ccccc2)C(Cl)=C1Cl)c1ccccc1 | 57.7% |
| N#Cc1c(-c2ccc(Br)cc2)nc2c(N=Nc3ccc(S(N)(=O)=O)cc3)c(N)nn2c1N | 40.9% |
| CN1CCN(Cc2ccc(NC(=O)c3cncc(C#Cc4cnc(N)cc4C#N)c3)cc2C(F)(F)F)CC1 | 1.46% (active) |
| Cc1ccc(O)c(NC(=O)c2cccc(Nc3ccnc(C(F)(F)F)c3)c2)c1 | 79.1% |
